Reference: PubChem BioAssay AID1159580 (chemical genetic matrix, 2015)
Screen size: about 5,500 compounds; about 2,000 (36%) were called active. Another 18% or so got no clear call; they are omitted. Rule as the data show it: active = normalized growth mostly below about 0.91 (no sharp cut-off); inconclusive = no clear call, values can overlap the other calls; inactive = mostly above about 0.92. The list shows a part of the results.

Experiment: chemical genetic growth profiling, strain panel (AID 1159580);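 also: tested at 20 µM; growth read once vehicle control cultures reached saturation at 30 °C; 1 = growth at the plate median or of vehicle wells; lower values mean less growth of the strain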
Settings: growth OD
[1] = S. cerevisiae deletion strains, locus YAL013W, strain DEP1, stronger effect = lower value
[2] = S. cerevisiae deletion strains, locus YBR229C, strain ROT2, stronger effect = lower value
[3] = S. cerevisiae deletion strains, locus YCL061C, strain MRC1, stronger effect = lower value
[4] = S. cerevisiae deletion strains, locus YDL101C, strain DUN1, stronger effect = lower value
[5] = S. cerevisiae deletion strains, locus YDR150W, strain NUM1, stronger effect = lower value
[6] = S. cerevisiae deletion strains, locus YEL061C, strain CIN8, stronger effect = lower value
[7] = S. cerevisiae deletion strains, locus YGR078C, strain PAC10, stronger effect = lower value
[8] = S. cerevisiae deletion strains, locus YHR030C, strain SLT2, stronger effect = lower value
[9] = S. cerevisiae deletion strains, locus YHR087W, strain rtc3, stronger effect = lower value
[10] = S. cerevisiae deletion strains, locus YJL187C, strain SWE1, stronger effect = lower value
[11] = S. cerevisiae deletion strains, locus YJR043C, strain POL32, stronger effect = lower value
[12] = S. cerevisiae deletion strains, locus YJR075W, strain HOC1, stronger effect = lower value
[13] = S. cerevisiae deletion strains, locus YLR039C, strain RIC1, stronger effect = lower value
[14] = S. cerevisiae deletion strains, locus YLR058C, strain SHM2 (second series), stronger effect = lower value
[15] = S. cerevisiae deletion strains, locus YLR085C, strain ARP6, stronger effect = lower value
[16] = S. cerevisiae deletion strains, locus YLR262C, strain YPT6, stronger effect = lower value
[17] = S. cerevisiae deletion strains, locus YML094W, strain GIM5, stronger effect = lower value
[18] = S. cerevisiae deletion strains, locus YMR219W, strain ESC1, stronger effect = lower value
[19] = S. cerevisiae deletion strains, locus YMR263W, strain SAP30, stronger effect = lower value
[20] = S. cerevisiae deletion strains, locus YNL128W, strain TEP1, stronger effect = lower value
[21] = S. cerevisiae deletion strains, locus YNL153C, strain GIM3, stronger effect = lower value
[22] = S. cerevisiae deletion strains, locus YNL298W, strain CLA4 (second series), stronger effect = lower value
[23] = S. cerevisiae deletion strains, locus YNL322C, strain KRE1, stronger effect = lower value
[24] = S. cerevisiae deletion strains, locus YNR030W, strain Alg12, stronger effect = lower value
[25] = S. cerevisiae deletion strains, locus YOL006C, strain TOP1, stronger effect = lower value
[26] = S. cerevisiae deletion strains, locus YPL055C, strain LGE1, stronger effect = lower value
[27] = S. cerevisiae deletion strains, locus YPL241C, strain CIN2, stronger effect = lower value
[28] = S. cerevisiae deletion strains, locus YPR135W, strain CTF4, stronger effect = lower value
[29] = S. cerevisiae strains, strain wild type, stronger effect = lower value

Measured: normalized growth

CCOC(=O)Cn1c(=O)c(C#N)cn(C(C)C)c1=O
inactive: [1] 1.01 | [2] 1.01 | [3] 0.993 | [4] 1.02 | S. cerevisiae deletion strains, locus YDL134C, strain PPH21, stronger effect = lower value 1.01 | [5] 1.02 | [6] 0.988 | [7] 1.01 | [8] 1.03 | [9] 1 | [10] 1 | [11] 0.998 | [12] 1.02 | [13] 1.02 | [14] 1.01 | [15] 0.976 | [16] 1.01 | [17] 1 | [18] 1.01 | [19] 1 | [20] 0.98 | [21] 1 | [22] 1.04 | [23] 1.01 | [24] 1.02 | [25] 1.03 | [26] 0.984 | [27] 1.02 | [28] 1.02 | [29] 1.01

CC(C)n1cc(C#N)c(=O)n(Cc2ccccc2)c1=O
inactive: [1] 0.992 | [2] 0.994 | [3] 0.991 | [4] 1.02 | [5] 0.923 | [6] 1 | [7] 0.991 | [8] 0.983 | [9] 0.989 | [10] 0.977 | [12] 0.999 | [13] 1.01 | [14] 1 | [15] 0.999 | [16] 1.04 | [17] 0.988 | [18] 1 | [19] 0.967 | [20] 0.994 | [21] 0.984 | [22] 1.05 | [23] 0.996 | [24] 1.01 | [26] 0.979 | [27] 1 | [28] 0.994 | [29] 1.01

CCCn1c(=O)c(C#N)cn(-c2ccc(Cl)cc2)c1=O
inactive: [1] 1.01 | [2] 0.986 | [3] 1.01 | [4] 0.991 | [5] 1.02 | [6] 0.97 | [7] 0.996 | S. cerevisiae deletion strains, locus YGR229C, strain SMI1, stronger effect = lower value 0.997 | [8] 0.937 | [9] 0.977 | [11] 1.02 | [12] 1.01 | [14] 0.986 | [15] 0.893 | [16] 0.821 | [17] 0.963 | [18] 0.99 | [19] 1 | [21] 1 | [22] 0.961 | [23] 0.979 | [24] 0.99 | [25] 0.924 | [26] 1.04 | [27] 0.982 | [28] 1.03
active: [10] 0.93 | [13] 0.759
